Data reported in PubChem BioAssay (NCATS).
Inconclusive results are not listed. Calls of active or inactive are those of the source. Calls follow the shape of the dose curve; as a rule, active = well fitted cell-killing curve with a large enough effect; inconclusive = small, poorly fitted or top-dose-only effect, or effect the other way; inactive = flat fitted curve, though single readings scatter. Where a SMILES comes first, the peptide text is derived from it. The star is where a group is joined. Cbz = O=C(OCc1ccccc1)*; CH2F = FC*

Legend:
Test in all cases: Primary qHTS to identify gynecologic anti-cancer compounds using libraries of approved drugs and bioactive compounds (AID 1345084); also: nearly all actives have a fitted effect of over 55% in size
Conditions in all cases: Gynecologic cancer cell panel viability, ATPlite luminescence, 48 h; series mostly up to 57.5 µM
[1] = test system: SKOV3
Procedure, shortened: (§1)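 Cells, 1,000 per well, plated 16 h, then exposed 48 h at 37 C to compounds. Viability by ATPlite luminescence after 15 min at room temperature.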

[2] = test system: Tov-21-G
Procedure, shortened: as §1

[3] = test system: Tov112D
Procedure, shortened: as §1
% is scaled to controls: 0 for no effect and ±100 for the full control effect.

O=C(Cc1ccccc1)OC[C@H]1O[C@H](O[C@H]2O[C@H](CO)[C@@H](O)[C@H](O)[C@H]2O)[C@H](O)[C@@H](O)[C@@H]1O
inactive: Potency [1] | Potency [2] | Potency [3]

C/C1=C\CC(C)(C)/C=C/C/C(C(=O)O)=C/CC1
inactive: Potency [1] | Potency [2] | Potency [3]

O=C(C[C@@H]1C(C(=O)O)=CO[C@@H](O[C@@H]2O[C@H](CO)[C@@H](O)[C@H](O)[C@H]2O)/C1=C\CO)OCCc1ccc(O)cc1
inactive: Potency [1] | Potency [2] | Potency [3]

Cc1noc2c1-c1ccccc1C(c1ccc(Cl)cc1)=N[C@H]2CC(N)=O
inactive: Potency [1] | Potency [2] | Potency [3]

CC12CC(c3ccoc3)OC(=O)C1CCC1(C)C2CCC(O)C1(C)O (stereo unspecified)
inactive: Potency [1] | Potency [2] | Potency [3]

CC1OC(OC2CCC3(C)C(CCC4(C)C3C=CC35OCC6(CCC(C)(C)CC63)CCC45C)C2(C)CO)C(OC2OC(CO)C(O)C(O)C2O)C(O)C1OC1OC(CO)C(O)C(O)C1O (stereo unspecified)
inactive: activity change, negative = cytotoxicity [1] 6.92% [at 11.6 µM] | activity change, negative = cytotoxicity [2] 3.71% [at 11.6 µM] | activity change, negative = cytotoxicity [3] 11.6% [at 11.6 µM]

C=C(CCO[C@@H]1O[C@H](CO)[C@@H](O)[C@H](O)[C@H]1O)C(=O)O
inactive: Potency [1] | Potency [2] | Potency [3]

CC1(C)CC[C@]2(C(=O)O)CC[C@]3(C)C(=CCC4[C@@]5(C)C[C@H](O)[C@H](O[C@@H]6O[C@H](CO)[C@@H](O)[C@H](O)[C@H]6O)[C@@](C)(CO)C5[C@H](O)C[C@]43C)[C@@H]2C1 (stereo partly specified)
inactive: Potency [1] | Potency [2] | Potency [3]

COc1ccc(/C=C/C(=O)N2CCCC2)cc1
inactive: Potency [1] | Potency [2] | Potency [3]

COc1ccc(NC(=O)c2ccc(-c3ccc(C(N)=O)cc3C)cc2)cc1N1CCN(C)CC1
inactive: Potency [1] | Potency [2] | Potency [3]

C/C(=C\C(=O)C[C@@]12C(=O)O[C@]3(C)CC[C@H]1C[C@H]23)C(N)=O
inactive: Potency [1] | Potency [2] | Potency [3]

COC(=O)CC[C@H](NC(=O)[C@H](CC(C)C)NC(=O)OCc1ccccc1)C(=O)N[C@@H](Cc1cnc[nH]1)C(=O)N[C@@H](CC(=O)OC)C(=O)CF (Cbz-LE(OMe)HD(OMe)-CH2F)
inactive: activity change, negative = cytotoxicity [1] -4.39% [at 11.6 µM] | activity change, negative = cytotoxicity [2] 4.92% [at 11.6 µM] | activity change, negative = cytotoxicity [3] 6.4% [at 11.6 µM]

C=C1[C@H]2CCC3[C@]4(C)CCC[C@@](C)(C(=O)O)C4CC[C@]3(C2)[C@H]1OC(C)=O (stereo partly specified)
inactive: Potency [1] | Potency [2] | Potency [3]

CC[C@H](C)[C@H](NC(=O)[C@H](Cc1ccc(O)cc1)NC(=O)[C@@H](N)C(C)C)C(=O)N[C@@H](Cc1cnc[nH]1)C(=O)N1CCC[C@H]1C(=O)N[C@@H](Cc1ccccc1)C(=O)O
inactive: activity change, negative = cytotoxicity [1] 16.8% [at 6.55 µM] | activity change, negative = cytotoxicity [2] 1.06% [at 6.55 µM] | activity change, negative = cytotoxicity [3] 12.4% [at 6.55 µM]

CC1=C2C3OC(=O)C(C)C3(O)CCC2(C)CCC1 (stereo unspecified)
inactive: Potency [1] | Potency [2] | Potency [3]

COc1c(C)c(OCC(O)C(C)(C)O)cc2c1CNC2=O (stereo unspecified)
inactive: Potency [1] | Potency [2] | Potency [3]

CC1(CO)CCCC2(C)C1C(OC(=O)c1ccccc1)CC1C(=O)OCC12O (stereo unspecified)
inactive: Potency [1] | Potency [2] | Potency [3]

O=C(/C=C/c1ccc(O)cc1)OC[C@@]1(O)C=C[C@@H]2C(C(=O)O)=CO[C@@H](O[C@@H]3O[C@H](CO)[C@@H](O)[C@H](O)[C@H]3O)[C@@H]21
inactive: Potency [1] | Potency [2] | Potency [3]

CCC(C)C(=O)O[C@H]1[C@@H](O[C@H]2O[C@H](CO)[C@@H](O)[C@H](O)[C@H]2O)O[C@H](CO)[C@@H](O)[C@@H]1O (stereo partly specified)
inactive: Potency [1] | Potency [2] | Potency [3]

CC(=O)O[C@@H]1C=C2[C@H](CC[C@@]3(C)[C@@]2(O)CC[C@H]2Cc4c([nH]c5ccccc45)[C@@]23C)O[C@@H]1C(C)(C)O
inactive: Potency [1] | Potency [2] | Potency [3]

CCC/C=C/C=C/C1CC(O)C(O)C(=O)C1CO (stereo unspecified)
inactive: Potency [1] | Potency [2] | Potency [3]

C/C=C(\C)C(=O)OCC1OC(OC2OC(CO)C(O)C(O)C2O)C(O)C(O)C1O (stereo unspecified)
inactive: Potency [1] | Potency [2] | Potency [3]

CC1CCC2(C(=O)O)CCC3(C)C(=CCC4C5(C)CCC(O)C(C)(C(=O)O)C5CCC43C)C2C1(C)O (stereo unspecified)
inactive: Potency [1] | Potency [2] | Potency [3]

CC1OC(OC2C(OC(=O)[C@]34CCC(C)(C)C[C@H]3C3=CCC5[C@@]6(C)CC[C@H](OC7OC(C(=O)O)C(O)C(O)C7O)C(C)(C)C6CC[C@@]5(C)[C@]3(C)CC4O)OC(CO)C2O)C(O)C(O)C1OC1OCC(O)C(O)C1O (stereo partly specified)
inactive: activity change, negative = cytotoxicity [1] -0.208% [at 11.6 µM] | activity change, negative = cytotoxicity [2] 5.56% [at 11.6 µM] | activity change, negative = cytotoxicity [3] -3.39% [at 11.6 µM]

CC(=O)OCC1OC(O[C@H]2CC[C@]34C[C@]35CC(O)[C@]3(C)[C@@H]([C@H](C)CC/C=C(\C)C(=O)O)C(O)C[C@@]3(C)C5CC[C@H]4C2(C)C)C(O)C(O)C1OC1OCC(O)C(O)C1O (stereo partly specified)
inactive: activity change, negative = cytotoxicity [1] -12.1% [at 11.6 µM] | activity change, negative = cytotoxicity [2] 4.53% [at 11.6 µM] | activity change, negative = cytotoxicity [3] 2.89% [at 11.6 µM]

CC(C)C[C@H](NC(=O)[C@@H]1O[C@H]1C(=O)O)C(=O)NCCCCN=C(N)N
inactive: Potency [1] | Potency [2] | Potency [3]

COc1cccc(C(=O)NCCNc2nc3cc(C)cc(C)c3cc2C#N)c1
inactive: Potency [1] | Potency [2] | Potency [3]
